Test results published in PubChem BioAssay (NCATS).
Results filed as inconclusive are left out. Active and inactive are the calls of the source. Unless noted, calls follow the shape of the dose curve; as a rule, active = well fitted curve in the direction sought with a large enough effect; inconclusive = small, poorly fitted or top-dose-only effect, or another doubt; inactive = no such curve, though single readings can be large; an effect the other way counts as inactive or inconclusive.

Experiments:
[1] = A High-Content qHTS Against Drug Library for the Identification of Small Molecules that Inhibit DYT1 Early Onset Primary Dystonia-Associated Cell Pathology (AID 1645839; calls by dose curve); settings: HEK293 Flp-In EGFP-delE TorsinA, punctate imaging, 48 h; series mostly up to 46.1 µM
In short: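 Induced EGFP-delE TorsinA cells are imaged after 48 h of compound treatment. Punctate fusion-protein distribution gives the %pathology value, while nuclei counts flag toxicity. Wild-type EGFP-hTOR1A cells define the normal pattern.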

[2] = target: Cytochrome P450 2D6 (Homo sapiens) (UniProt P10635); assay: Cytochrome P450 family 2 subfamily D member 6 (CYP2D6) small molecule antagonists: luciferase biochemical (cell-free) qHTS assay (AID 1645840; active = well fitted curve in the direction sought with a large enough effect in the repeat runs; an effect the other way counts as inactive or inconclusive; also: nearly all actives have a fitted effect of over 55% in size); settings: P450-Glo CYP2D6 enzyme, luciferin luminescence, 1 h; series mostly up to 57.4 µM
Chain of Cytochrome P450 2D6 (Homo sapiens) (P10635 whole entry, looked up): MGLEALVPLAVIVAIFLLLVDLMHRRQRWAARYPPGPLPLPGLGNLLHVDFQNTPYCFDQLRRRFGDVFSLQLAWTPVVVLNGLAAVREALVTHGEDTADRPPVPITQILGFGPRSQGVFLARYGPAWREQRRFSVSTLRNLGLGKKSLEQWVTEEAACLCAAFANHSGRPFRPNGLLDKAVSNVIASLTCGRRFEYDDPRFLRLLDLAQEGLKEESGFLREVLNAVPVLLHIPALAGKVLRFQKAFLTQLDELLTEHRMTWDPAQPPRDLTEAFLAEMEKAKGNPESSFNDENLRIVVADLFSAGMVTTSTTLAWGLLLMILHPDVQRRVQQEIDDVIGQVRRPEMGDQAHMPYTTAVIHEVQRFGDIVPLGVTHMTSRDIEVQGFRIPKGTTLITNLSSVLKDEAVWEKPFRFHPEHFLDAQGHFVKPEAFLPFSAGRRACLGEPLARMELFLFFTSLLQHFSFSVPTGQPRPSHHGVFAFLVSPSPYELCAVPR
In short: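 P450-Glo CYP2D6 system: proluciferin substrate converted by enzyme to luciferin, read by luminescence proportional to activity. Enzyme-substrate mix with compound 10 min at room temperature, then NADPH regeneration 1 h before detection reagent.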

[3] = target: Cytochrome P450 2C9 (Homo sapiens) (UniProt P11712); assay: Cytochrome P450 family 2 subfamily C member 9 (CYP2C9) small molecule antagonists: luciferase biochemical (cell-free) qHTS assay (AID 1645842; active = well fitted curve in the direction sought with a large enough effect in the repeat runs; an effect the other way counts as inactive or inconclusive; also: nearly all actives have a fitted effect of over 55% in size); settings: P450-Glo CYP2C9 enzyme assay, luciferin luminescence; series mostly up to 57.4 µM
Chain of Cytochrome P450 2C9 (Homo sapiens) (P11712 whole entry, looked up): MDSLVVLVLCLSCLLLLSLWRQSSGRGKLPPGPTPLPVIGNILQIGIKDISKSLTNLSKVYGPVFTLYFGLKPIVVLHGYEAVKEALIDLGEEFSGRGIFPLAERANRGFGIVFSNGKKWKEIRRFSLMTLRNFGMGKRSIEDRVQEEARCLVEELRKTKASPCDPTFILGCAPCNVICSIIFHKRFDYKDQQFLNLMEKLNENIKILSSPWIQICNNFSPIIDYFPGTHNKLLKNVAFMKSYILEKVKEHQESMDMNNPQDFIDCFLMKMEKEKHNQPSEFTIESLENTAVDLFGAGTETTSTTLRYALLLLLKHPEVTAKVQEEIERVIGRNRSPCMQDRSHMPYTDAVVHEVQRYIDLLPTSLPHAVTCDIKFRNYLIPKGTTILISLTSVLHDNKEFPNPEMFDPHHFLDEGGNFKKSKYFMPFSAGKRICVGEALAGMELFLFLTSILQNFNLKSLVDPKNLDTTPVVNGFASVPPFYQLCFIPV
In short: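 P450-Glo CYP2C9 system: proluciferin substrate with enzyme in mix containing 0.4% BSA, 10 min at room temperature, then NADPH regeneration solution added and incubated 1 h at 37C. Detection reagent stopped reaction; luminescence read after 20 min as RLU.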

[4] = Primary qHTS for inhibitors of nuclear receptor binding SET domain protein 2 (NSD2) in an isogenic RCH-ACV NSD2 p.E1099K mutant (9B) (AID 1645876); settings: RCH-ACV NSD2 E1099K (9B) viability, CellTiter-Glo, 72 h; series mostly up to 44.9 µM; also: nearly all actives have a fitted effect of over 70% in size
[5] = Primary qHTS for inhibitors of nuclear receptor binding SET domain protein 2 (NSD2) in an RCH-ACV wild type WT cells (2C) (AID 1645877); settings: RCH-ACV (leukaemia line) NSD2 WT (2C) viability, CellTiter-Glo, 72 h; series mostly up to 44.9 µM; also: nearly all actives have a fitted effect of over 70% in size
[6] = target: Rap guanine nucleotide exchange factor 3 (Homo sapiens) (UniProt O95398); assay: Confirmatory qHTS for antagonist of cAMP-regulated guanine nucleotide exchange factor 3 (EPAC1) (AID 1645880); settings: EPAC1 Rap1B-BODIPY-GDP exchange, fluorescence; series mostly up to 115 µM; also: nearly all actives have a fitted effect of over 55% in size
Chain of Rap guanine nucleotide exchange factor 3 (Homo sapiens) (O95398 whole entry, looked up): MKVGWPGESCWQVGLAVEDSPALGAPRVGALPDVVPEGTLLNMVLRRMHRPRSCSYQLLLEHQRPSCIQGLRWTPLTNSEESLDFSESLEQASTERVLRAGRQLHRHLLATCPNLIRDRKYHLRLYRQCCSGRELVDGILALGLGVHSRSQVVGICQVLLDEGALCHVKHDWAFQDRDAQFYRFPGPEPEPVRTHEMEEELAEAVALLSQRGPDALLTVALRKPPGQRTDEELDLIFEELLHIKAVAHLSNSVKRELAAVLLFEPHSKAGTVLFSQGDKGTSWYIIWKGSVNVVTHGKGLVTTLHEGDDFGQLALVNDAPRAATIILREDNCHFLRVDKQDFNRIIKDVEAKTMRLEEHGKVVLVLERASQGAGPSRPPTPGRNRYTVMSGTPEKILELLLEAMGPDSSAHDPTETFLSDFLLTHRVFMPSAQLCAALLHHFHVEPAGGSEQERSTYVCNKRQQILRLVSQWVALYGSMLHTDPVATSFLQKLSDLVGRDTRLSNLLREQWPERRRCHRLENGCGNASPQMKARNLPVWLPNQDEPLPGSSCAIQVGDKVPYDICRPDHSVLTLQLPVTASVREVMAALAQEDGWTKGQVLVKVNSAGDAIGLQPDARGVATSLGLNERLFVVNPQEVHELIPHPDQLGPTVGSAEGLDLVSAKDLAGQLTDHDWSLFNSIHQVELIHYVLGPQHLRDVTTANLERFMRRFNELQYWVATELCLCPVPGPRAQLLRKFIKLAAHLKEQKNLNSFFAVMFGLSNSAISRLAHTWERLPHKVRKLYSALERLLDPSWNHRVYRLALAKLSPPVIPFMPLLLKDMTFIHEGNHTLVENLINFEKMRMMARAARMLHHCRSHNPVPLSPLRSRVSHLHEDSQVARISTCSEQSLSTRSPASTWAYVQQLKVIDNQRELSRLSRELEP
In short: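 Released BODIPY-GDP fluoresces less than Rap1-bound BODIPY-GDP; the signal is followed at 480/540 nm at 5-min intervals over 30 min, after 5 min at room temperature. Reactions contain 100 nM EPAC1, 250 nM RAP1B-BODIPY-GDP and 50 uM GDP; results are normalized to ATA and DMSO.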

[7] = target: Rap guanine nucleotide exchange factor 3 (Homo sapiens) (UniProt O95398); assay: Confirmatory qHTS for agonist of cAMP-regulated guanine nucleotide exchange factor 3 (EPAC1) (AID 1645881); settings: EPAC1 Rap1B BODIPY-GDP exchange fluorescence; series mostly up to 154 µM;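 also: EPAC1 catalysed release of BODIPY-GDP from Rap1B seen as fluorescence loss; nearly all actives have a fitted effect of over 75% in size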
[8] = target: Papain (Carica papaya) (UniProt P00784); assay: Primary qHTS assay for inhibitors of the protease papain (AID 1645873); settings: papain Z-FR-AMC cleavage, AMC fluorescence; series mostly up to 49.8 µM;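 also: papain turnover of Z-FR-AMC read as the AMC fluorescence gain over 10 min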
Chain of Papain (Carica papaya) (P00784 whole entry, looked up): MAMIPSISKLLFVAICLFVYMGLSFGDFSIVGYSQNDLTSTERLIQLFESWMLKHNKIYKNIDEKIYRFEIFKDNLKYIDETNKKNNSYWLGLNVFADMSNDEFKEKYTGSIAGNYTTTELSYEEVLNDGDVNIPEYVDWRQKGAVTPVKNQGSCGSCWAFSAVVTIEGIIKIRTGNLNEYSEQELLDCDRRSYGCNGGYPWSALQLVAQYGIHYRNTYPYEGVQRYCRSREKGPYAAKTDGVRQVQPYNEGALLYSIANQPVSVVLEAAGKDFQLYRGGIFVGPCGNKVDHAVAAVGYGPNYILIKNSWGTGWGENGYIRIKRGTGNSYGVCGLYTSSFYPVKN

Measured: Potency

NC(=O)c1ncn([C@@H]2O[C@H](CO)[C@@H](O)[C@H]2O)c1N
inactive: [1] | [2] | [3] | [4] | [5]

COc1cc2[nH]c(=O)[nH]c(=O)c2cc1OC
inactive: [1] | [2] | [3] | [4] | [5]

CC1(C)Oc2ccc(C#N)cc2[C@@H](N2CCCC2=O)[C@@H]1O
inactive: [1] | [2] | [3] | [6] | [7]

CC1(C)OC(=O)NC1=O
inactive: [1] | [2] | [3] | [4] | [5]

O=C(O)CC(O)C(=O)O (stereo not given)
inactive: [1] | [2] | [3] | [4] | [5]

CC(=O)CCC(=O)O
inactive: [1] | [2] | [3] | [4] | [5]

CC[C@@]1(c2ccccc2)NC(=O)N(C)C1=O
inactive: [1] | [2] | [3] | [4] | [5]

O=C1N=C(O)CN1/N=C/c1ccc(-c2ccc([N+](=O)[O-])cc2)o1
inactive: [1] | [2] | [8] | [4] | [5]

CCN(CC)C(=O)Nc1ccc(OCC(O)CNC(C)(C)C)c(C(C)=O)c1 (stereo not given)
inactive: [1] | [2] | [3] | [4] | [5]

O=c1cc(CO)occ1O
inactive: [1] | [2] | [3] | [4] | [5]
